Experimental data taken from PubChem BioAssay (NCI).
Values joined by “and” are separate entries in the source; they are usually repeats but may differ in a detail not shown here. Equal values may be shown once. This is part of a sample that, as a whole, favours compounds with a hit. Of some 83,000 tested, about 20% had one in any assay.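 Cells were grown in 96-well plates and exposed to the test compound at a single concentration for 48 hours; results are reported as percent growth, with values below 10 considered active.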 A number with no mark means an inactive call. Active and inactive are the calls of the source.

system: MDA-MB-435 melanoma; assay: NCI-60 one-dose screen, 48 h (100 = growth as untreated, 0 = no growth, -100 = all killed); settings: 10 µM unless noted

SMILES	growth
S=C(Nc1ccc(OCc2nc3ccc(Cl)cc3[nH]2)cc1)NC1CCCCC1	-10.4% (active)
CC(C)(C)C(=O)c1c2c(c3ccc4c5ccccc5ccc4n13)C(=O)c1ccccc1C2=O	103%
COc1ccc(-c2cc(C)nc3[nH]c(=O)sc23)cc1	78.7%
O=C(Nc1nc2ccccc2s1)Nc1ccccc1Cl	100%
COC(=O)c1cc(C(=O)C(C)(C)C)n2c3ccccc3c3ccccc3c12	105%
CC(=O)Nc1cccc(-n2c(COc3ccc(I)cc3)nc3ccccc32)c1	97.7% and 108%
COc1ccc(N=Nc2c(N)nn3c(-c4cc5ccccc5oc4=O)ccnc23)cc1	75.5%
O=C(Nc1ccc(S(=O)(=O)N2CCCCC2)cc1)C(Cl)Cl	109%
CC(C)(C)OC(=O)N1C/C(=C\c2ccc(F)cc2)C(=O)/C(=C/c2ccc(F)cc2)C1	-82.6% (active)
O=C(COc1ccc(/C=C2/C(=O)Nc3ccc(Cl)cc32)cc1)Nc1ccc(Br)cc1	-1.54% (active)
O=C(Cn1c(-c2ccccc2)nc2ccccc21)N=Nc1c(O)[nH]c2ccc(Br)cc12	-32.3% (active)
COc1cccc(-c2ccc(/C=N/NC(=O)c3[nH]c4ccc(Br)cc4c3-c3ccccc3)s2)c1	-51.3% (active)
O=C(c1ccc(Cl)cc1)C1[C@H](c2ccccc2Cl)[C@@H](c2ccccc2)NC12C(=O)Nc1ccc(Cl)cc12 (some centres undefined)	-87.5% (active)
COc1ccc(-c2cc(-c3ccccc3)c(C#N)c(=O)[nH]2)cc1S(N)(=O)=O	102%
